# Columns and labels:
# Experiment in all cases: PBM binding z-score (relative to random genomic background probes); higher = stronger binding; sequences stand for … in GC…GCGATTGACAGCGTAGAATGAAGG
# [1] = system: PPARg:RXRa DBDmut IVT, anti-RXR (DBD mutation: RXRa K156A/R161A, NR concentration 270 nM, RXRa partner concentration 90 nM)
# How it was run: (§1)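 Ligand-free nuclear receptor dimers were applied to custom Agilent 4×180K protein-binding microarrays whose double-stranded probes carried direct-repeat seeds, single-nucleotide variants, half-site ablations and random human genomic background sequences in 34-nt variable regions. Incubation lasted 1 h. Binding z-scores were computed against the random background probes from regression-normalized fluorescence.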
# [2] = system: PPARg:RXRa IVT, anti-PPARg (NR concentration 270 nM, RXRa partner concentration 90 nM)
# How it was run: as §1
# [3] = system: PPARg DBDmut:RXRa IVT, anti-PPARg (DBD mutation: PPARg1 K132A/R137A, NR concentration 270 nM, RXRa partner concentration 90 nM)
# How it was run: as §1
# [4] = system: PPARg DBDmut IVT, anti-PPARg (DBD mutation: PPARg1 K132A/R137A, NR concentration 270 nM)
# How it was run: as §1
# [5] = system: PPARg homodimer (NR concentration 180 nM)
# How it was run: as §1
# [6] = system: PXR:RXRa (NR concentration 270 nM, RXRa partner concentration 90 nM)
# How it was run: as §1
# [7] = system: PXR homodimer (NR concentration 270 nM)
# How it was run: as §1
# [8] = system: RARa:RXR (NR concentration 270 nM, RXRa partner concentration 90 nM)
# How it was run: as §1
# [9] = system: RARa homodimer (NR concentration 270 nM)
# How it was run: as §1
# [10] = system: RARb:RXRa (NR concentration 270 nM, RXRa partner concentration 90 nM)
# How it was run: as §1
# [11] = system: RARb homodimer (NR concentration 270 nM)
# How it was run: as §1
# [12] = system: RARg:RXRa (NR concentration 270 nM, RXRa partner concentration 90 nM)
# How it was run: as §1
# [13] = system: RARg homodimer (NR concentration 270 nM)
# How it was run: as §1
# [14] = system: RXRa DBDmut IVT, anti-RXR (DBD mutation: RXRa K156A/R161A, NR concentration 90 nM)
# How it was run: as §1
# [15] = system: RXRa homodimer (NR concentration 180 nM)
# How it was run: as §1
# [16] = system: THRa:RXRa (NR concentration 90 nM, RXRa partner concentration 90 nM)
# How it was run: as §1
# [17] = system: THRa homodimer (NR concentration 90 nM)
# How it was run: as §1
# [18] = system: VDR homodimer (NR concentration 270 nM)
# How it was run: as §1
Sequence,PBM binding z-score [1],PBM binding z-score [2],PBM binding z-score [3],PBM binding z-score [4],PBM binding z-score [5],PBM binding z-score [6],PBM binding z-score [7],PBM binding z-score [8],PBM binding z-score [9],PBM binding z-score [10],PBM binding z-score [11],PBM binding z-score [12],PBM binding z-score [13],PBM binding z-score [14],PBM binding z-score [15],PBM binding z-score [16],PBM binding z-score [17],PBM binding z-score [18]
CCTACTGGGCCATCAAGTCATTGATATCAACGTT,3.82,3.91,-0.107,0.228,0.653,-0.138,-0.334,0.32,0.00429,0.23,0.27,0.122,0.368,0.0115,-0.103,-0.116,-0.0575,-0.205
TCTATTAGTTGTAGGGCAACCGACGAGTCCGTTT,3.04,2.66,0.777,1.16,0.517,0.457,0.613,0.212,0.401,0.601,0.489,0.147,0.469,1.17,0.403,0.112,0.0984,1.13
CCTACTGGGCCACGAAATGTCATTGATTCAGTGA,6.24,5.34,0.216,-0.527,0.759,-0.308,-0.533,0.0426,-0.591,0.57,0.607,0.2,0.479,-0.374,-0.0138,0.211,-0.319,-0.54
ACTAGCAGGCCAAGGGTCACTCACGATTAGTCCG,1.04,3.8,0.074,-0.149,1.92,3.09,-0.277,3.55,0.389,3.45,3.79,3.91,2.97,0.459,3.93,2.56,0.409,1.07
CCTTACGGGTCACTGACGGGTTATAGCATTTGGA,2.64,3.56,0.267,0.298,3.14,3.66,-0.038,4.82,0.976,4.04,3.38,5.58,4.49,1.51,5.1,2.74,0.301,0.822
TTACCAAGGTGAAGGTCGATGATCCCTCTGTAGA,1.53,3.14,-0.416,-0.0425,0.524,0.883,0.0636,1.36,0.0108,2.11,1.64,1.22,1.39,-0.217,1.4,2.05,0.572,0.0587
ACTATTAGTTAACTTAGGGCAACCGATACGACGC,0.0765,0.837,0.677,1.02,0.328,0.418,0.13,0.582,0.421,0.959,0.839,0.89,1,0.837,0.532,1.88,0.447,0.283
CCTTACGCGTCACTGACAGGTTATAGCATTTGGA,0.598,-0.176,0.212,0.276,0.943,0.459,0.407,0.676,1.36,0.243,0.655,0.439,0.151,1,0.414,0.506,0.512,0.287
ACAATGAGGTTATACGTAGATCAGGGAAGAAAGT,2.72,1.93,1.33,1.68,0.816,1.19,0.655,1.82,0.312,1.69,0.975,1.89,1.55,2.02,2.16,2.13,0.593,1.28
CCTACTGGGCCCTCAGGTCATTGATATCAACGTT,-0.0673,1.11,-0.224,-0.58,0.88,1.43,0.581,1.64,0.179,1.4,2,1.1,0.939,-0.149,0.755,3,2.78,1.17
TCGAGTAGTTTACCAATGGGGCATTCAGCTTTCT,0.933,-0.146,-0.382,0.0492,-0.418,-0.0619,-0.235,0.338,-0.982,0.0508,0.239,-0.401,-0.51,0.878,-0.356,-0.217,-0.644,-0.305
CAAACTAGGTCACAGAGGTCAAGGTCCGTGCGTA,8.45,9.01,2.38,2.54,4.67,6.54,10,7.58,2.96,5.46,5.39,7.22,7.73,2.61,7.09,5.05,3.46,4.66
ATATGTAGGTTTCATCCGGGTCATTCAGGCTATG,4.9,4.69,1.71,1.7,1.33,2.86,2.28,2.55,0.582,1.43,2.53,1.62,0.901,1.35,2.07,3.22,2.18,3.21
TCTATTAGTTTAAGGGCAACCGACGAGTCCGTTT,2.37,0.624,0.439,1.5,1.46,1.39,1.67,1.39,1.3,2.22,2.12,0.831,1.17,1.94,0.958,2.69,2.56,2.78
TTACCAGGGTGAGCTGAGGTCGTTGATCCAACTC,0.596,1.4,-1.02,-0.726,0.323,5.42,0.925,2.13,-0.657,1.24,1.24,1.08,0.39,-0.148,1.37,4.67,1.57,2.47

# — the supplement of paper PMC6555819
